Rows were chosen to be rich in hits. Some 1.9% of all compounds tested hit in one or more screens of this group.
RXFP1 ag – agonists of human relaxin receptor RXFP1; HEK293T-RXFP1 cAMP TR-FRET, 30 min; response scale: percent of porcine relaxin response, buffer zero; Potency, µM (top dose mostly 57.5 µM), for inactives: at the highest dose activation, most hits filed as activators; Q9HBX9; actives 0.3% (n = 370,000); further: potency means the concentration at half of the fitted maximal effect; on the % scale 0 is the no-effect control and ±100 the full control effect; nearly all actives have a fitted effect of over 60% in size
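cAMP rise read by TR-FRET after 30 min, 37C compound exposure (up to 58 uM) in RXFP1-transfected HEK293 cells with Ro 20174 present. EC50 from Hill-equation fits, with 29 nM porcine relaxin as 100% and buffer as basal.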
BRCA1 expr act – activators of BRCA1 expression. MCF7-BRCA1-FFLuc reporter, luminescence, 48 h; response scale: scaled: vehicle 0%, 10 µM genistein 100%. Potency, µM (doses to about 46.1 µM), without a hit: at the highest dose activation, hits mostly activators. actives 1.1% (n = 380,000); further: potency means the concentration at half of the fitted maximal effect; nearly all actives have a fitted effect of over 80% in size
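First, MCF7-BRCA1-FFLuc cells (2000/well) attach for 2 h; next, compounds are pin-added and incubated 48 h at 37 °C; finally, luciferase reagent is added and luminescence read after 15 min.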
NPSR antagonist – blocks cAMP signaling of the human neuropeptide S receptor; Q6W5P4; CHO-NPSR cells, cAMP TR-FRET, antagonist mode; Potency, µM (top dose mostly 38.3 µM), inactives show at the top dose activity change, negative = inhibition, hits mostly inhibitors; actives 1% (n = 220,000); AID 1461; further: potency means the concentration at half of the fitted maximal effect; on the % scale 0 is the no-effect control and ±100 the full control effect; nearly all actives have a fitted effect of over 50% in size
Target sequence (Q6W5P4 whole entry, looked up): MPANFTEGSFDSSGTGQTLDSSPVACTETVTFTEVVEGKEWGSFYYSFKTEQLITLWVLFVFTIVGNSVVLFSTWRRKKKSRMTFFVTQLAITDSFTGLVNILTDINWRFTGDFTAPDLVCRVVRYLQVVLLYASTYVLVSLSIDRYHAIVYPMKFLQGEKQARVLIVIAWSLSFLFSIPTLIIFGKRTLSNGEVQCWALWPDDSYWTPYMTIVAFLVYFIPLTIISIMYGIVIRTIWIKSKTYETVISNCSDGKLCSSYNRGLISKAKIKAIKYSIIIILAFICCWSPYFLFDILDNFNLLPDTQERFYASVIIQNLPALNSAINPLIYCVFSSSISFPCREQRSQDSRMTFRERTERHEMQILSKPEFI
IL2 activator – activates IL-2 in a cell-based reporter assay; IL-2 activation reporter assay, cell-based qHTS; stimulated with anti-CD3/CD4/CD28 beads; in transgenic mouse T cells; activation, % (series mostly up to about 46 µM); actives 0.065% (n = 360,000); in the data active means activation above about 50%; inconclusive means mostly about 30% to 49%; further: 0% is about no effect
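Readout is EGFP and DsRed signal by fluorescent plate cytometry after 18 h at 37 degrees C. Transgenic mouse T cells (750/well) received compound for 60 min before bead stimulation (anti-CD3, anti-CD4, anti-CD28); memory T cells served as non-tolerant control.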
RXFP1 antagonist – blocks the human relaxin receptor RXFP1 | AID 1259400 | actives 0.59% (n = 350,000) | HEK293-RXFP1, relaxin-stimulated cAMP HTRF, 30 min; hits give low values | activity change, negative = inhibition, % at 57.5 µM;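 active means activity change of -60% or lower, but not beyond a set lower limit; inconclusive means change between -60% and -40%, or beyond the set limit; inactive means change above -40%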; further: on the % scale 0 is the no-effect control and ±100 the full control effect
Giardia kill – kills Giardia lamblia; activity change, % at 7.66 µM, hits read low; actives 0.15% (n = 340,000); Giardia lamblia trophozoite viability; in the data active means activity change below about -80%; inconclusive means between about -30% and that limit;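 further: parasites exposed to compound for two days anaerobically before the ATP read; on the % scale 0 is the no-effect control and ±100 the full control effect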
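Giardia trophozoites, 100 cells per well, were exposed to compounds for 48 hrs at 37 deg C under anaerobic conditions; viability was then read as ATP content by bioluminescence after 15-30 min at room temperature.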
* hit, by the source's call; ? = inconclusive; . = no result shown; [ ] = another dose, or the depositor's remark. Unless noted, the call rests on the fitted dose curve; in most records, active means well fitted curve in the direction sought with a large enough effect; inconclusive means small, poorly fitted or top-dose-only effect, or another doubt; inactive means no such curve, though single readings can be large; an effect the other way counts as inactive or inconclusive.

SMILES | RXFP1 ag | BRCA1 expr act | NPSR antagonist | IL2 activator | RXFP1 antagonist | Giardia kill
COc1ccc(C2=NN(C(=O)c3cccs3)C(c3ccccc3O)C2)cc1 (configuration not stated) | -1.9% | -47.0% | 10µM* | -3.4 | -11.5 | -12.4
Fc1ccc(CSc2nnc3ccccn23)c(Cl)c1 | 3.6% | 10µM* | 4.3% | -0.9 | -17.9 | 11.1
Cc1ccc(NCc2nc3ccccc3n2C)cc1C | -1.7% | 7.94µM* | . | -0.2 | 8.0 | 20.2
CCOc1ccc(C(C)=O)cc1CN1C(=O)NC2(CCCCCC2)C1=O | -0.7% | 6.4% | . | 1.4 | -101.3* | -6.8
CCCSc1nnc2c(n1)OC(c1sccc1C)Nc1ccccc1-2 (configuration not stated) | 3.7% | 4.6% | . | . | -1.4 | 7.9
Cc1ccccc1OCC(=O)NC(=S)Nc1ccc2c3c(cccc13)CC2 | 8.5% | -35.0% | 29.3%[46.1 µM] | 1.2 | 3.4 | -1.3
CC1=CC(C)(C)Nc2ccc(OC(=O)CN3C(=O)c4cccc5cccc(c45)C3=O)cc21 | 3.6% | -97.1% | 0.8%[46.1 µM] | 1.6 | -20.3 | 3.7
Cc1ccc(-c2cc(N)n(-c3ccc(C)cc3)n2)cc1 | 0.7% | 10µM* | -18.5%[46.1 µM] | 1.6 | -22.1 | -15.6
COc1ccc2c(c1)C=C/C2=C/c1ccc(N(C)C)cc1 | . | 79.9% | . | . | . | .
O=C(NC(=S)Nc1ccc2c(c1)OCCO2)c1cccc(Br)c1 | -0.2% | 3.98µM* | -3.5% | 0.0 | -2.4 | -19.5
CC(C)CNC(=S)NC(=O)c1csc([N+](=O)[O-])c1 | 1.5% | -15.9% | 41.9% | -0.3 | 6.6 | -86.9*
CCC1CCCCN1C(=O)CSc1nnc(-c2ccc(Cl)cc2)o1 (configuration not stated) | 0.0% | 0.3% | -8.9%[46.1 µM] | -3.4 | -6.2 | -9.6
COc1cccc2c1C(=O)c1c(O)c3c(c(O)c1C2=O)C[C@@](O)(C(=O)CO)C[C@@H]3O[C@H]1C[C@H](N)[C@H](O[C@@H]2CCCCO2)[C@H](C)O1 | . | . | . | . | -19.9 | .
COc1cc(C)ccc1OCc1cc(C(=O)N(C)CCCN2CCOCC2)no1 | -0.4% | 7.94µM* | . | -0.2 | 23.3 | 4.1
COc1ccc(C(C)NCCC(c2ccc(OC(C)C)cc2)c2ccccc2OC)cc1 (configuration not stated) | -0.1% | -99.5% | . | -0.6 | -89.7* | -10.5
Cn1c2ccccc2c2ccc3c(c21)C(=O)C=CC3=O | . | -78.5% | . | -5.4 | ? | 4.1
Cc1ccc(C)c(C(=O)C[n+]2cccc(Br)c2)c1 | . | 16.6% | . | . | . | .
Cc1cc(C)cc(OCC(=O)N(Cc2cccs2)c2ccc(Cl)cc2)c1 | 0.0% | -8.7% | . | . | . | .
Cn1c(CCNC(=O)c2ccco2)nc2cc(NC(=O)c3ccccc3)ccc21 | 1.2% | ? | . | 0.1 | 10.1 | -15.9
Cc1ccc(N=C2NC(=O)/C(=C/c3cccs3)S2)cc1C | 0.0% | -14.9% | -28.6% | -0.2 | -76.7* | -15.1
CC1=NN(c2ccc(C)cc2)C(=O)/C1=C\C=C\c1ccccc1 | 0.8% | -22.1% | -36.8% | 0.0 | -37.0 | -13.8
S=C(Nc1ccc(Cl)cc1)c1nc2ccccc2s1 | -2.2% | 28.7% | -11.5%[46.1 µM] | 0.1 | -1.5 | -0.4
O=C(/C=C/c1ccc(Cl)cc1Cl)Nc1ccncc1 | 0.4% | 15.6% | -43.9% | 0.1 | -8.1 | 9.3
Cn1c(C(=O)NCc2ccccn2)cc2c(=O)n3ccccc3nc21 | 10.7% | 5.01µM* | ? | -0.3 | -9.1 | -12.8
CCOc1ccc(S(=O)(=O)N(C(=O)c2ccco2)c2cc3sc(=O)oc3c3ccccc23)cc1 | 6.0% | -14.4% | -26.8% | -0.5 | -68.1* | -9.0
SMILES | RXFP1 ag | BRCA1 expr act | NPSR antagonist | IL2 activator | RXFP1 antagonist | Giardia kill
CCOc1cc(-c2ccc3c(c2)OCO3)cc(=[O+]CC)c2c(C)oc(C)c12 | . | 0.0% | . | . | . | -0.4
COc1ccc(OC(=O)N(CC(=O)O)Cc2ccc(OCCc3nc(-c4ccccc4)oc3C)cc2)cc1 | . | . | . | . | 6.8 | .
COc1cccc(CNc2nc3nc(C)c(Cl)c(C)n3n2)c1 | 4.7% | 11.2µM* | -9.0%[46.1 µM] | -2.2 | -0.2 | -6.8
O=C(Nc1ncc([N+](=O)[O-])s1)c1ccc2c(c1)OCO2 | 1.5% | ? | . | -1.1 | -10.3 | -95.5*
Cc1cc(-c2ccccc2)nc(N2CCC(C(=O)NC(C)C)CC2)n1 | 1.7% | 2µM* | -3.1%[46.1 µM] | -0.9 | 24.8 | -2.8
O=C(COc1cccnc1[N+](=O)[O-])Nc1cccc(Br)c1 | . | 11.2µM* | . | -0.1 | 8.9 | -24.9
O=C(COC(=O)C12CC3CC(CC(Br)(C3)C1)C2)NCc1ccco1 | . | 9.3% | . | . | . | 5.7
O=C(NC1CCCCCC1)C(=S)NCc1ccccc1 | -0.7% | 11.2µM* | -32.9% | -0.2 | -25.3 | 6.5
O=[N+]([O-])c1ccc(O/N=[N+](\[O-])N2CCCC2)c([N+](=O)[O-])c1 | . | 0.0% | . | . | . | .
O=C1NN(c2ccccc2)C(=O)/C1=C/c1ccc(-c2ccc(C(=O)O)cc2)o1 | 1.3% | 30.9% | . | 0.6 | 4.6 | 13.5
CCCn1cnc2c(SCCc3ccccc3)nc(N)nc21 | . | 12.6µM* | . | 0.6 | 5.9 | -5.7
COCCCn1c(=S)[nH]c2sc3c(c2c1=O)CCCS3 | 15.8µM* | 1.0% | 7.94µM* | -1.3 | -2.4 | -0.9
O=C(Nc1nnc(-c2ccc(F)cc2)s1)c1ccco1 | 6.2% | 2.82µM* | . | -0.3 | -8.7 | -18.5
Fc1cccc(Cl)c1CSc1nnc2ccccn12 | -0.9% | ? | 8.0% | 1.8 | -1.1 | 1.2
Clc1ccc(-c2noc(CN3CCOCC3)n2)cc1 | -2.0% | 7.94µM* | -20.3% | 1.7 | -11.0 | -27.0
CCOc1cc(CNc2ccc(O)cc2)ccc1OCc1ccc(Cl)cc1 | 3.5% | . | . | . | ? | .
Cn1c(CNc2nc3ccccc3n2C)nc2ccccc21 | 1.1% | 10µM* | -0.9%[46.1 µM] | -1.9 | -11.5 | 8.7
CCOc1cc(C2Nc3ccccc3C(=O)N2Cc2ccco2)ccc1OCc1ccccc1Cl (configuration not stated) | . | -32.5% | . | . | . | 18.7
COc1ccc(OCc2cc(C(=O)N(C)Cc3nnc(C)o3)no2)c(Cl)c1 | 1.0% | 7.08µM* | . | 1.5 | -10.9 | 24.5
Nc1nc(-c2ccc3c(c2)OCCO3)cs1 | -2.2% | 81.3% | -8.7%[46.1 µM] | -0.4 | -8.1 | 8.3
O=C(Cc1cccs1)NCc1cccc(Br)c1 | -2.5% | 3.98µM* | . | -0.6 | -0.2 | 17.7
COC(=O)[C@@H](NC(=O)Nc1ccc(C(C)=O)cc1)C(C)C | 0.0% | 1.1% | 4.4%[46.1 µM] | 0.1 | 2.6 | -9.0
